# From PubChem BioAssay (NCI)
# About 83,000 compounds went through this panel and 20% of them were active in at least one assay; those are over-represented in the sample as a whole.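 Plates (96-well) were seeded with cells, treated with compound at one concentration, and incubated for 48 hours before percent growth was determined.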 Calls of active or inactive are those of the source. The calls were made as follows: active = growth percent below 10; inactive = the rest.
# Test system: COLO 205 colon
# Assay: NCI-60 one-dose screen, 48 h (100 = growth as untreated, 0 = no growth, -100 = all killed)
# Conditions: 10 µM unless noted
row,SMILES,growth
1,COc1ccc(C2Nc3ncnc(N)c3N=C3c4ccccc4C(=O)C32)cc1 (stereo not given),93.2% (inactive)
2,Nc1nc(N)c2c(n1)NC1(C=C(O)c3ccccc31)C1=C(N2)c2ccccc2C1=O (stereo not given),118% (inactive)
3,CCOC(=O)c1cnc2ccc(Cl)cc2c1NCCCN(C)C,31.4% (inactive)
4,CCCCCCc1cc2cc(-c3nc4ccccc4[nH]3)c(=Nc3ccccc3C)oc2cc1O,-94.3% (active)
5,OC(c1ccccc1)c1nnc(SCc2ccccc2)n1Cc1ccccc1 (stereo not given),102% (inactive)
6,CC(=O)O[C@@H]1/C=C/C(=O)N[C@@H](C)CCC/C=C/[C@@H]2CCC[C@H]21,114% (inactive)
7,COc1ccc(C2Nc3nc(OC)n(C)c(=O)c3N=C3c4ccccc4C(=O)C32)cc1 (stereo not given),104% (inactive)
8,CN1CCN(c2nc(Nc3ccc(O)cc3)nc3ccccc23)CC1,44.1% (inactive)
9,COc1ccc(/C=C2\SC(=Nc3ccccc3)NC2=O)cc1,-94.3% (active)
10,CCOC(=O)c1cc2c(n1Cc1cc(OC)c(OC)c(OC)c1)-c1oncc1CCC2,-39.9% (active)
11,Cn1c2c(c(=O)[nH]c1=O)NC1=C(C(=O)c3ccccc31)C1(C=C(O)c3ccccc31)N2 (stereo not given),121% (inactive)
12,FC(F)(F)c1cccc(Nc2nc(-c3ccccc3)nc3ncccc23)c1,-75% (active)
13,O=C(Nc1ccc(Cl)cc1)c1cc2ccccc2cc1OP(=O)(O)O,98.9% (inactive)
14,COC(=O)/C(=C\c1c(-c2ccccc2)[nH]c2ccccc12)S(C)(=O)=O,24.3% (inactive)
15,Nc1ccc(C2c3ccccc3Oc3ccccc32)cc1,105% (inactive)
